# Results published in ChEMBL document CHEMBL3988442, “University of Dundee, Small-Polar-MMV Screening Library” (2021).
# “And” between values parts separate entries of the source, which are not always exact repeats. Equal values may be shown once. Out of some 34,000 compounds screened, about 290 (0.85%) showed an effect of 50% or more. The full list was thinned out, with strong results kept by preference.
# Tested on: Plasmodium falciparum
# Assay: Plasmodium falciparum sporozoite viability assay
# Assay type: functional, organism-based
# Design: scale not given: in the data most compounds retested in dose-response had high values
Structure (SMILES),Percent Effect [%],Percent Effect (10 mM as filed; unlikely as a test dose)
Cc1nn(CC(C)C)c(N(C)C)c1CNCc1ccccc1CO,9.702,–
CC(=O)N[C@H]1CCO[C@@H](c2cccc(NC(=O)c3cccc(F)c3)c2)C1,–,55.02% and 42.93% and 54.57%
CNC(=O)c1cc(C2CCCNC2)n[nH]1.Cl (stereo not drawn),11.11,–
CC(C)(CO)Nc1ccc(-c2nc(-c3ccccc3F)no2)cn1,–,13.89% and 24.65%
CN1CCN(C(=O)[C@H]2CC[C@@H]3[C@@H](CCN3Cc3nccs3)O2)CC1,-3.61,–
CC(C)(C)n1cc(NCc2cscn2)cn1,16.3,–
Cc1cccc(NC(=O)c2cnc(C3CCCNC3)cn2)n1 (stereo not drawn),–,4.473% and -18.26% and -18.86%
CN1CCN(S(=O)(=O)c2ccc(Cl)c(Cl)c2)c2cnccc21,–,-22.78% and -8.887%
COc1ccccc1C1(C(=O)NCCN2CCCCC2)CCOCC1,7.717,–
CNCC(=O)N1CCCC(c2ccnc(Nc3cnccn3)n2)C1 (stereo not drawn),-8.636,–
Cc1cc(CC2COCCN(CCc3ccccc3)C2)ncn1 (stereo not drawn),5.745,–
CN(C)CC(C)(O)CNC(=O)Nc1sc2ccccc2c1Cl (stereo not drawn),–,52.95% and 62.95% and 63.37%
COc1ccc(CN2C[C@@H]3OCCN(C)[C@@H]3C2)cc1.O=C(O)C(F)(F)F,-4.875,–
c1ccc(CCN2CCc3c(ncn3C3CC3)C2)nc1,–,67.57% and 58.81%
Cc1nc(CN2CC(CCCc3ccccn3)(C(=O)N(C)C)C2)co1,-0.6757,–
CC(C)C(=O)N1CCN(Cc2csc(-c3ccccn3)n2)CC1,–,63.59% and 62.99% and 41.75%
CCn1ncc2c1CCCC2NCc1cccc2c1OCO2 (stereo not drawn),–,87.89% and 80.38% and 88.9%
COc1cccc(Nc2nc(N3CCCC3)nc3c2CNCC3)c1.Cl,4.348,–
CN1CCN(C2CCN(c3cnc4ccccc4n3)CC2)C1=O,–,71.66% and 96.44% and 85%
CCn1ccc(C(=O)N2CCOC(c3nc(-c4cccs4)no3)C2)n1 (stereo not drawn),–,-10.26% and 14.68% and 1.172%
c1ccc(-c2nc(CN3CCOC(Cn4cncn4)C3)cs2)cc1 (stereo not drawn),–,57.17% and 32.5% and 36.71%
Fc1cnc(N2C[C@@H]3C[C@@H](c4nc(C5CC5)cs4)O[C@@H]3C2)nc1.O=C(O)C(F)(F)F,-20.62,–
Cc1ccn(CCC(=O)N2CCCC(Cc3cccnc3)C2)n1 (stereo not drawn),1.172,–
Cc1cc(CN2CCOC(Cn3nc(C)cc3C)C2)on1 (stereo not drawn),2.612,–
CCc1nc(C2CCCN(C(=O)NCCOC)C2)no1 (stereo not drawn),15.54,–
Cc1cnn(CC2CCCCN2Cc2nc(C)c3ccccc3n2)c1 (stereo not drawn),–,35.56% and 21.88% and 27.76%
CCc1nnc(CN2CCOC(Cn3cccn3)C2)o1 (stereo not drawn),11.86,–
COc1ccc2cc(C3CN(C(=O)N(C)C)CCO3)ccc2c1 (stereo not drawn),–,102.8% and 105.3% and 102%
